MsrA act: activates bovine MsrA enzyme. actives 0.3% (n = 360,000). activation, % at 10.6 µM. purified bovine MsrA, absorbance read-out. AID 602163; in the data active = activation above about 7.5%;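 note: 0% = vehicle and 100% = reference activator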
GC-B act: GC-B (human) receptor activation | P20594 | HEK293-GC-B cells, CNP EC30, cGMP TR-FRET; 0% at EC30 CNP, 100% saturating CNP | activation, % at 10 µM | actives 0.11% (n = 370,000) | AID 1920062;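 active = activation at 10 µM reaching about 35% in either raw or pattern-adjusted values, limit read from the data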
MsrA inh: inhibitors of bovine MsrA; purified bovine MsrA, absorbance read-out; inhibition, % at 15.5 µM; actives 0.75% (n = 360,000); AID 651718;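 note: 0% = vehicle wells with enzyme and 100% = reference inhibitor wells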
NPR1 activator: GC-A (human) enzyme activation | P16066 | HEK293 GC-A cells, cGMP TR-FRET, EC30 ANP; 0% at EC30 ANP, 100% saturating ANP | activation, % at 10 µM | actives 0.14% (n = 370,000); in the data active = activation above about 40%
Target sequence (P16066 whole entry, looked up): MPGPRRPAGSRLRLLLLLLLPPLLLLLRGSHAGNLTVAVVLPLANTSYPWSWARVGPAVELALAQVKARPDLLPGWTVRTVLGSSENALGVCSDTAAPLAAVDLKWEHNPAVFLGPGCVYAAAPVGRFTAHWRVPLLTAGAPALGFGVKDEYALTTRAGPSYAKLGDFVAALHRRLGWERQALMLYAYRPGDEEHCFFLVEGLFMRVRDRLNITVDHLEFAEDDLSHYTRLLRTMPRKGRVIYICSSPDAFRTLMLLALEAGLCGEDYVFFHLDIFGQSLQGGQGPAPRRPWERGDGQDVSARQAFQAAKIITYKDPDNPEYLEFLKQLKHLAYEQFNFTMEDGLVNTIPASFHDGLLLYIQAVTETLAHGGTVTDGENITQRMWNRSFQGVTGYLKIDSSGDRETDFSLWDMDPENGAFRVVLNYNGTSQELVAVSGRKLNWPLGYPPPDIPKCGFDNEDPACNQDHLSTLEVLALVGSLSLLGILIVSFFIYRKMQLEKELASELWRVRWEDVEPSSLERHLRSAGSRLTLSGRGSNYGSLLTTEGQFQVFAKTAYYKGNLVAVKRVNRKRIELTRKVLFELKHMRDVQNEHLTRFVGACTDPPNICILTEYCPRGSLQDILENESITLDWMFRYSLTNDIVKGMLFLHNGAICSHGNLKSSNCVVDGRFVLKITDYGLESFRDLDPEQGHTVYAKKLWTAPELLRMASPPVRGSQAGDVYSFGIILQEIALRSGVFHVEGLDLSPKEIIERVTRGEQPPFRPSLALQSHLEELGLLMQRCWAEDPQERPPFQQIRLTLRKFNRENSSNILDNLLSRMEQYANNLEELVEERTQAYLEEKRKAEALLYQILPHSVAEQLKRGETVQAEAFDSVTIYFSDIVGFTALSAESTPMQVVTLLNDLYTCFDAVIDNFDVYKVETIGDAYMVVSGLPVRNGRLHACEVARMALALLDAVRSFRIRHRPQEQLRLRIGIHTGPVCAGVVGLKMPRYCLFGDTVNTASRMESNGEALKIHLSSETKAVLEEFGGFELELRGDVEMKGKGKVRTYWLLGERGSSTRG
HTR2A ag: mouse HTR2A agonism via beta-arrestin recruitment; activation, % at 7.6 µM; actives 0.66% (n = 360,000); P35363; CHO-K1 mHTR2A beta-arrestin complementation, luminescence; percent of 30 µM serotonin response;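 active = activation above a run cutoff, the mean activation of all tested compounds plus 3 SD, cut at about 14% in these data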;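 note: 0% = plate median of compound wells and 100% = 30 µM serotonin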
MsrA inh confirm: bovine MsrA inhibition, confirmed; shares compounds with MsrA inh; purified bovine MsrA, absorbance read-out; inhibition, % at 15.5 µM; actives 41% (n = 2,300); AID 651822;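 note: coupled to thioredoxin reductase with NADPH and selenocystamine and DMSO as substrate; 0% = vehicle only and 100% = full effect of reference inhibitor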
Active calls of the source: *. Most compounds without a hit are left out; they make up all but 1.8% or so of the library. Cut-off read from the data, not from the text of the source, unless noted: active = inhibition above about 4.5%; inactive = the rest.

Screening O=C(OCc1ccccc1)N1CCC2CC1c1cc(Cl)ccc12 (stereo not given) returned MsrA act -1.4, GC-B act 0.5, MsrA inh -0.8, NPR1 activator 0.7 and HTR2A ag -6.0.
`COc1ccc2[nH]c(C(=O)N/N=C/c3ccc(OC)c(O)c3)cc2c1` gave MsrA act -4.0, GC-B act -6.5, MsrA inh 7.5*, NPR1 activator -2.9, HTR2A ag -3.1 and MsrA inh confirm 7.8*.
For CCN(CC)C(=O)CC[C@H]1CC[C@]2(CCCN(c3ccccc3)C2)O1 the results were GC-B act 1.2 and NPR1 activator 4.7.
Screening CCOc1ccc(C(=O)N/N=C/c2ccc(-c3ccc(S(=O)(=O)Nc4ncccn4)cc3)o2)cc1 returned MsrA act -6.5, GC-B act 1.0, MsrA inh 6.0*, NPR1 activator 1.9, HTR2A ag 1.7 and MsrA inh confirm 4.9*.
For COc1ccc2[nH]c(C(=O)N/N=C/c3ccccc3OC)cc2c1 the results were MsrA act -4.6, GC-B act -7.7, MsrA inh 5.8*, NPR1 activator -2.3, HTR2A ag -8.4 and MsrA inh confirm 5.4*.
`COc1cc(-c2nnc(-c3cccs3)o2)cc(OC)c1OC` gave MsrA act -1.4, GC-B act -6.4, MsrA inh 0.6, NPR1 activator -11.6 and HTR2A ag 10.0.
CN(C)CCCN1C(=O)C(=O)/C(=C(/O)c2ccncc2)C1c1cccnc1 (stereo not given) was read as MsrA act -1.3, GC-B act 3.9, MsrA inh 6.6*, NPR1 activator -1.8, HTR2A ag -1.9 and MsrA inh confirm 2.2.
Screening COc1cc(/C=N/NC(=O)c2ccc3c(c2)OCCO3)c(Br)c(Br)c1O returned MsrA act -4.4, GC-B act -6.3, MsrA inh 3.1, NPR1 activator -3.7 and HTR2A ag -0.2.
Screening CC1CC(C)CN(C(=O)c2cc3ccccc3o2)C1 (stereo not given) returned MsrA act -5.2, GC-B act 0.0, MsrA inh -1.1, NPR1 activator -4.2 and HTR2A ag 0.2.
COc1cc(/C=N/NC2=NS(=O)(=O)c3ccccc32)cc(OC)c1OC was read as MsrA act -4.3, GC-B act -0.7, MsrA inh 5.5*, NPR1 activator 2.9, HTR2A ag -2.7 and MsrA inh confirm 4.6*.
O=C(C1CC1)N1CCN(Cc2ccccc2)CC1 was read as MsrA act -6.8, GC-B act 7.7, MsrA inh -1.8, NPR1 activator 3.4 and HTR2A ag 4.5.
Screening Cc1ncsc1C(=O)Nc1nc2c(s1)CC(C)CC2 (stereo not given) returned MsrA act -11.4, GC-B act -1.5, MsrA inh 6.3*, NPR1 activator 3.9, HTR2A ag 5.6 and MsrA inh confirm 1.5.
O=Cc1ccc2oc3nc4n(c(=O)c3c(=O)c2c1)CCCS4 was read as MsrA act -3.4, GC-B act -3.3, MsrA inh 6.6*, NPR1 activator -4.3, HTR2A ag 0.2 and MsrA inh confirm 4.5.
Screening COC(=O)c1ccc2nc(-c3ccc(OC)c(OC)c3)c(Cc3ccc(C)cc3)n2c1 returned MsrA act 0.8, GC-B act 20.9, MsrA inh 1.0, NPR1 activator 20.4 and HTR2A ag 0.4.
For COCc1nnc(NC(=O)c2cc3ccccc3o2)s1 the results were MsrA act -3.1, GC-B act 2.0, MsrA inh 5.1*, NPR1 activator 0.6, HTR2A ag 2.3 and MsrA inh confirm 2.4.
`C=CC[C@H](CC(=O)N(CCO)Cc1ccccc1)C(=O)NC[C@H](OC(=O)[C@@H](CC=C)CC(=O)OC(C)(C)C)c1ccccc1` gave MsrA act 1.9, GC-B act -9.2, MsrA inh -0.4, NPR1 activator -8.2 and HTR2A ag -9.0.
`C[C@H]1[C@@H](NC(=O)C2CCOC2)CC[C@@]23CCCN2C(=O)CCC[C@@H]13` (stereo not given in full) gave GC-B act -0.1 and NPR1 activator 4.0.
Screening CCOC(=O)[C@@H](NC(=O)[C@@H]1CC=C[C@@H]2CCN(Cc3ccc(Cl)cc3)C(=O)[C@@H]21)C(C)C returned GC-B act -2.0 and NPR1 activator 0.0.
CC1(C)C(CC(=O)O)CC1C(=O)O (stereo not given) was read as MsrA act 5.6, GC-B act 0.7, MsrA inh 1.2, NPR1 activator 0.7 and HTR2A ag 4.4.
Screening CO/N=C/C(C#N)=C/c1ccc(OC)cc1 returned MsrA act -7.2, GC-B act -4.6, MsrA inh 6.7*, NPR1 activator 4.2, HTR2A ag 0.1 and MsrA inh confirm 4.8*.
`CC1CC(C)CN(C(=O)c2cc3cc(Br)cc(Br)c3o2)C1` (stereo not given) gave MsrA act -5.6, GC-B act 2.0, MsrA inh 5.4*, NPR1 activator 1.0, HTR2A ag 3.0 and MsrA inh confirm 3.2.
Screening COc1ccccc1N/C=C/C(=C(C#N)C#N)N(C)C returned MsrA act -4.0, GC-B act 2.7, MsrA inh 5.5*, NPR1 activator 3.8, HTR2A ag -3.6 and MsrA inh confirm 2.9.
`O=C(CCCN1C(=O)c2cccc3cccc(c23)C1=O)N1CCN(c2ccccc2)CC1` gave MsrA act -9.4, GC-B act -4.2, MsrA inh 1.0, NPR1 activator -4.3 and HTR2A ag 6.1.
Screening Cc1cc(/C=C(\C#N)C(=O)Nc2ccccc2F)c(C)[nH]1 returned MsrA act 0.2, GC-B act -0.3, MsrA inh 4.7*, NPR1 activator 2.5, HTR2A ag 1.5 and MsrA inh confirm 3.2.
For O=S1(=O)c2ccc(Br)cc2OC[C@H](Cc2ccccc2)N1Cc1cn(Cc2ccc(Br)cc2)nn1 the results were GC-B act 11.9 and NPR1 activator 1.1.
For CC(C)c1cc(C(=O)N/N=C/C=C/c2ccccc2)n[nH]1 the results were MsrA act -4.5, GC-B act -2.1, MsrA inh 2.3, NPR1 activator 4.5 and HTR2A ag -4.4.
For O=C1C(C=NCCCN2CCCC2=O)=C(O)c2ccccc21 the results were MsrA act -2.2, GC-B act -5.0, MsrA inh 5.2*, NPR1 activator -6.0, HTR2A ag 1.6 and MsrA inh confirm 2.6.
`COc1ccc(S(=O)(=O)Nc2cc(SCC(=O)O)c(O)c3ccccc23)cc1` gave MsrA act 4.8, GC-B act -0.7, MsrA inh 7.4*, NPR1 activator -5.9, HTR2A ag -6.7 and MsrA inh confirm 0.3.
For COc1ccc(NC2=CC(=O)CC(C)(C)C2)cc1 the results were MsrA act -2.2, GC-B act -5.2, MsrA inh 3.2, NPR1 activator -3.1 and HTR2A ag 1.1.
Screening O=C1NCCCC1C(=O)N/N=C/c1cc([N+](=O)[O-])ccc1O (stereo not given) returned MsrA act -4.9, GC-B act -6.2, MsrA inh 3.9, NPR1 activator -0.4 and HTR2A ag -13.4.
